Targets with a hit are over-represented here; the source holds about 7,900 in all. About 0.6% of all pairs of compound and target were hits.
Tests used:
Assay in all cases: log2 fold change, soluble protein after heating vs DMSO (PISA); higher = thermal stabilisation; K562 cells, 10 uM, 30 min; active = over 0.2 and 3.5 SD of the protein, either way, in both replicates (recomputed)
[1] = compound: COC1=CC=C(C=C1)CN2C=CC3=C2C=C(C=C3)C(=O)NO
Summary of the method: (§1)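 K562 cells at 2×10^6 cells/mL were treated for 30 min with 10 μM compound, and aliquots were heated for 3 min over 48°C-58°C before pooling. Extraction used PBS with 0.5% NP-40 at 4°C, and soluble protein was the supernatant after 21,000xg for 90 min, measured by TMTpro 16plex LC-MS/MS with channel sums equalised. Thermal stability values, relative to control samples and from duplicates, are log2 fold changes.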

filanesib = compound: CON(C)C(=O)N1N=C(c2cc(F)ccc2F)S[C@@]1(CCCN)c1ccccc1 [filanesib]
Summary of the method: as §1

zotarolimus = compound: CO[C@H]1C[C@@H]2CC[C@@H](C)[C@@](O)(O2)C(=O)C(=O)N2CCCC[C@H]2C(=O)O[C@H]([C@H](C)C[C@@H]2CC[C@H](n3cnnn3)[C@H](OC)C2)CC(=O)[C@H](C)/C=C(\C)[C@@H](O)[C@@H](OC)C(=O)[C@H](C)C[C@H](C)/C=C/C=C/C=C/1C [zotarolimus]
Summary of the method: as §1

idasanutlin = compound: COc1cc(C(=O)O)ccc1NC(=O)[C@@H]1N[C@@H](CC(C)(C)C)[C@](C#N)(c2ccc(Cl)cc2F)[C@H]1c1cccc(Cl)c1F [idasanutlin]
Summary of the method: as §1

alisertib = compound: COc1cc(Nc2ncc3c(n2)-c2ccc(Cl)cc2C(c2c(F)cccc2OC)=NC3)ccc1C(=O)O [alisertib]
Summary of the method: as §1

[2] = compound: COc1cc2nc(-c3cc(F)ccc3O)nc(N[C@@H]3CNC[C@H]3C(C)(C)O)c2cc1OC
Summary of the method: as §1

gefitinib = compound: COc1cc2ncnc(Nc3ccc(F)c(Cl)c3)c2cc1OCCCN1CCOCC1 [gefitinib]
Summary of the method: as §1

[3] = compound: COc1cccc2cc(-c3nc([C@H]4CC[C@H](C(=O)O)CC4)n4ncnc(N)c34)[nH]c12
Summary of the method: as §1

lapatinib = compound: CS(=O)(=O)CCNCc1ccc(-c2ccc3ncnc(Nc4ccc(OCc5cccc(F)c5)c(Cl)c4)c3c2)o1 [lapatinib]
Summary of the method: as §1

pictilisib = compound: CS(=O)(=O)N1CCN(Cc2cc3nc(-c4cccc5[nH]ncc45)nc(N4CCOCC4)c3s2)CC1 [pictilisib]
Summary of the method: as §1

[4] = compound: CS(=O)(=O)c1ccc(-c2cnc(N)c(C(=O)Nc3ccccc3)n2)cc1
Summary of the method: as §1

crizotinib = compound: C[C@@H](Oc1cc(-c2cnn(C3CCNCC3)c2)cnc1N)c1c(Cl)ccc(F)c1Cl [crizotinib]
Summary of the method: as §1

[5] = compound: C[C@@H]1COCCN1C2=NC(=NC(=C2)C3(CC3)S(=O)(=O)C)C4=C5C=CNC5=CC=C4
Summary of the method: as §1

[6] = compound: C[C@H](C1=CC=C(C=C1)C(=O)NC2=C3C=CNC3=NC=C2)N
Summary of the method: as §1

duvelisib = compound: C[C@H](Nc1ncnc2nc[nH]c12)c1cc2cccc(Cl)c2c(=O)n1-c1ccccc1 [duvelisib]
Summary of the method: as §1

gandotinib = compound: Cc1cc(Nc2cc(CN3CCOCC3)c3nc(C)c(Cc4ccc(Cl)cc4F)n3n2)n[nH]1 [gandotinib]
Summary of the method: as §1

tozasertib = compound: Cc1cc(Nc2cc(N3CCN(C)CC3)nc(Sc3ccc(NC(=O)C4CC4)cc3)n2)n[nH]1 [tozasertib]
Summary of the method: as §1

[7] = compound: Cc1cc(SCc2sc(-c3ccc(C(F)(F)F)cc3)nc2C)ccc1OCC(=O)O
Summary of the method: as §1

doramapimod = compound: Cc1ccc(-n2nc(C(C)(C)C)cc2NC(=O)Nc2ccc(OCCN3CCOCC3)c3ccccc23)cc1 [doramapimod]
Summary of the method: as §1

ispinesib = compound: Cc1ccc(C(=O)N(CCCN)[C@@H](c2nc3cc(Cl)ccc3c(=O)n2Cc2ccccc2)C(C)C)cc1 [ispinesib]
Summary of the method: as §1

Measured: log2 fold change

ESS2 (UniProt Q96DF8)
Chain of UniProt Q96DF8 (Q96DF8 whole entry, looked up): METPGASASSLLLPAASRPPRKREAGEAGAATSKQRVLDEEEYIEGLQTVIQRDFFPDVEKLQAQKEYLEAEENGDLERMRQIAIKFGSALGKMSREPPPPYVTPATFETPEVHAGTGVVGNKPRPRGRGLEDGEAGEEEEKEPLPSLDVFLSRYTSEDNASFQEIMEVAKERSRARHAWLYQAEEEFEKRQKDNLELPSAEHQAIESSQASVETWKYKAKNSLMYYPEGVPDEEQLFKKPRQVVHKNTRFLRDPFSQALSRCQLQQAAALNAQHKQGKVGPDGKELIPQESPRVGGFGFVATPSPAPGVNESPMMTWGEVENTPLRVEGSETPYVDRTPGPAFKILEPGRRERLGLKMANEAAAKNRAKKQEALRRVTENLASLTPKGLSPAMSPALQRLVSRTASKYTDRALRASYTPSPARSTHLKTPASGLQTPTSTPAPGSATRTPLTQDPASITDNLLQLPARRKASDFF
inactive: [1] -0.022 | filanesib 0.046 | zotarolimus -0.019 | idasanutlin 0.052 | alisertib -0.125 | [2] -0.037 | gefitinib -0.088 | [3] 0.005 | lapatinib 0.073 | pictilisib -0.083 | [4] -0.081 | crizotinib -0.079 | [5] 0.016 | [6] 0.031 | duvelisib -0.069 | gandotinib 0.004 | tozasertib -0.029 | [7] -0.044 | doramapimod 0.02 | ispinesib -0.053

ECH1 (UniProt Q13011)
active: tozasertib 0.434
inactive: [1] -0.008 | filanesib -0.215 | zotarolimus -0.05 | idasanutlin -0.134 | alisertib 0.033 | [2] 0.045 | gefitinib -0.032 | [3] 0.02 | lapatinib -0.011 | pictilisib 0.033 | [4] 0.025 | crizotinib -0.086 | [5] 0.068 | [6] -0.011 | duvelisib 0.04 | gandotinib -0.195 | [7] -0.008 | doramapimod -0.023 | ispinesib -0.208

DBNL isoform 3 (UniProt Q9UJU6)
Chain of UniProt Q9UJU6 (Q9UJU6 whole entry, looked up): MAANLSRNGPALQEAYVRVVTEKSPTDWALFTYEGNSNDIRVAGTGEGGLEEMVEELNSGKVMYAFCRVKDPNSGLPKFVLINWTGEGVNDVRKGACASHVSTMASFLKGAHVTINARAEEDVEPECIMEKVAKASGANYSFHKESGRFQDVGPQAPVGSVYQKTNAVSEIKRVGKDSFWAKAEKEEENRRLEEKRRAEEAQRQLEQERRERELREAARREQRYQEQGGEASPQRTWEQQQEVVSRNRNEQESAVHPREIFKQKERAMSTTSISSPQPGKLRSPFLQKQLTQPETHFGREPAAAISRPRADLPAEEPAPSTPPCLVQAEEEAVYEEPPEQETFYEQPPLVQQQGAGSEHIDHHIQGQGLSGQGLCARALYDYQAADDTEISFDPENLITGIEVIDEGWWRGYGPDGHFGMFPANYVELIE
inactive: [1] 0.096 | filanesib 0.006 | zotarolimus -0.018 | idasanutlin 0.02 | alisertib 0.025 | [2] -0.002 | gefitinib 0.021 | [3] -0.016 | lapatinib 0.016 | pictilisib 0.027 | [4] 0.041 | crizotinib -0.116 | [5] 0.073 | [6] -0.016 | duvelisib 0.037 | gandotinib -0.094 | tozasertib 0.048 | [7] -0.015 | doramapimod 0.054 | ispinesib -0.048

DCAF16 (UniProt Q9NXF7)
Chain of UniProt Q9NXF7 (Q9NXF7 whole entry, looked up): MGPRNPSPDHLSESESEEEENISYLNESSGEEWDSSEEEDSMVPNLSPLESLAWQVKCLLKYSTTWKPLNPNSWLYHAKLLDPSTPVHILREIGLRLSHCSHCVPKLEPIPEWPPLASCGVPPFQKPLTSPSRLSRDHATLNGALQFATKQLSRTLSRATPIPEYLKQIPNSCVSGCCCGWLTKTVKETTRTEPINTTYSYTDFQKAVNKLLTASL
inactive: [1] 0.065 | filanesib 0.077 | zotarolimus 0.035 | idasanutlin 0.037 | alisertib -0.07 | [2] 0.021 | gefitinib 0.022 | [3] 0 | lapatinib -0.168 | pictilisib 0.132 | [4] 0.058 | crizotinib 0.001 | [5] 0.176 | [6] -0.103 | duvelisib 0.054 | gandotinib 0.069 | tozasertib 0.079 | [7] 0.17 | doramapimod -0.005 | ispinesib 0.036

FAM117A (UniProt Q9C073)
inactive: [1] 0.105 | filanesib -0.025 | zotarolimus 0.008 | idasanutlin 0.076 | alisertib 0 | [2] -0.059 | gefitinib -0.004 | [3] 0.024 | lapatinib -0.026 | pictilisib -0.019 | [4] -0.039 | crizotinib -0.166 | [5] -0.013 | [6] -0.132 | duvelisib -0.119 | gandotinib -0.053 | tozasertib -0.12 | [7] 0.067 | doramapimod 0.017 | ispinesib 0.024

EVC2 (UniProt Q86UK5)
inactive: [1] -0.073 | filanesib -0.142 | zotarolimus -0.039 | idasanutlin 0.053 | alisertib -0.066 | [2] -0.146 | gefitinib 0.09 | [3] 0.016 | lapatinib -0.224 | pictilisib -0.194 | [4] 0.022 | crizotinib -0.061 | [5] -0.244 | [6] -0.209 | duvelisib -0.162 | gandotinib 0.071 | tozasertib 0.02 | [7] -0.052 | doramapimod 0 | ispinesib 0.065

EEF1G isoform 2 (UniProt P26641)
Chain of UniProt P26641 (P26641 whole entry, looked up): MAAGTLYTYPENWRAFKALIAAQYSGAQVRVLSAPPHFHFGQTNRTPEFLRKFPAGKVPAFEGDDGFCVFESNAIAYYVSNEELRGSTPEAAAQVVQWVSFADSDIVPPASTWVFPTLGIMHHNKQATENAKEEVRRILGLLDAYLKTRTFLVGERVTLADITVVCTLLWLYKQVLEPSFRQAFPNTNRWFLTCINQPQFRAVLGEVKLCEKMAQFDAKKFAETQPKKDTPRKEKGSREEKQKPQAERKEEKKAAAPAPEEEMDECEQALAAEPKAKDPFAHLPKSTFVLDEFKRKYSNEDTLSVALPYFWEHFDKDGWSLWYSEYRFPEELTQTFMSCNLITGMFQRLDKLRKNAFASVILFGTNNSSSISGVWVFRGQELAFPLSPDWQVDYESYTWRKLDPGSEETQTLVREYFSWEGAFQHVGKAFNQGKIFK
inactive: [1] -0.017 | filanesib 0.012 | zotarolimus 0.027 | idasanutlin -0.014 | alisertib -0.046 | [2] -0.016 | gefitinib 0.018 | [3] -0.083 | lapatinib 0.041 | pictilisib -0.06 | [4] 0.011 | crizotinib 0.015 | [5] -0.028 | [6] 0.006 | duvelisib -0.011 | gandotinib -0.061 | tozasertib 0.046 | [7] 0.061 | doramapimod -0.013 | ispinesib 0.061

DNM2 (UniProt P50570)
Chain of UniProt P50570 (P50570 whole entry, looked up): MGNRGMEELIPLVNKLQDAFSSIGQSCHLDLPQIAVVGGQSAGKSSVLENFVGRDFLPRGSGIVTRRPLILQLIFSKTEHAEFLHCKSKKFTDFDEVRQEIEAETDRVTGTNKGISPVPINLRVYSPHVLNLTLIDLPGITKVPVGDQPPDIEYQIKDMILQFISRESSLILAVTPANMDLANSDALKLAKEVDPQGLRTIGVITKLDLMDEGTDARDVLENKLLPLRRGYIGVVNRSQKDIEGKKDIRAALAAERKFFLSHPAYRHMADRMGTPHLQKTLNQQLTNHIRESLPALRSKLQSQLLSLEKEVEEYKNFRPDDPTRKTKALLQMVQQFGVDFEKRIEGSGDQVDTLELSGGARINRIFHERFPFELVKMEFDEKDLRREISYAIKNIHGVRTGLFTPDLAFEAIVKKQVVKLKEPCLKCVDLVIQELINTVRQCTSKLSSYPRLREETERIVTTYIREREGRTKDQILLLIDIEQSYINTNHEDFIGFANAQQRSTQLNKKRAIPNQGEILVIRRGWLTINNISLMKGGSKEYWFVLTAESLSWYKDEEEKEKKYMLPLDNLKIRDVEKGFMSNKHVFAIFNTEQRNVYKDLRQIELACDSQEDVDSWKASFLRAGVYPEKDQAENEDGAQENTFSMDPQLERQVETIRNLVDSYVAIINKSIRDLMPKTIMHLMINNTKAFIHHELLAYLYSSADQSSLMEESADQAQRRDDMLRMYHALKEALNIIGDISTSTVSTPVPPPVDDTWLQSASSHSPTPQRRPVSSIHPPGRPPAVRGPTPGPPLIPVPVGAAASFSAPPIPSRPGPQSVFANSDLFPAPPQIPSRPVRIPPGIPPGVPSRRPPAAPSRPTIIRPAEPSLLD
inactive: [1] -0.022 | filanesib -0.107 | zotarolimus 0.016 | idasanutlin -0.078 | alisertib -0.073 | [2] 0.099 | gefitinib 0.002 | [3] 0.023 | lapatinib -0.026 | pictilisib 0.021 | [4] 0.017 | crizotinib -0.082 | [5] 0.062 | [6] -0.021 | duvelisib 0.05 | gandotinib -0.06 | tozasertib -0.071 | [7] 0.039 | doramapimod -0.039 | ispinesib -0.01

DNAJC7 (UniProt Q99615)
inactive: [1] 0.037 | filanesib -0.025 | zotarolimus 0.07 | idasanutlin -0.043 | alisertib -0.044 | [2] -0.031 | gefitinib 0.068 | [3] -0.031 | lapatinib 0 | pictilisib 0.014 | [4] 0.027 | crizotinib -0.014 | [5] 0.048 | [6] -0.028 | duvelisib 0.019 | gandotinib -0.088 | tozasertib -0.021 | [7] 0.095 | doramapimod -0.057 | ispinesib 0.001

DYNC1LI2 (UniProt O43237)
Chain of UniProt O43237 (O43237 whole entry, looked up): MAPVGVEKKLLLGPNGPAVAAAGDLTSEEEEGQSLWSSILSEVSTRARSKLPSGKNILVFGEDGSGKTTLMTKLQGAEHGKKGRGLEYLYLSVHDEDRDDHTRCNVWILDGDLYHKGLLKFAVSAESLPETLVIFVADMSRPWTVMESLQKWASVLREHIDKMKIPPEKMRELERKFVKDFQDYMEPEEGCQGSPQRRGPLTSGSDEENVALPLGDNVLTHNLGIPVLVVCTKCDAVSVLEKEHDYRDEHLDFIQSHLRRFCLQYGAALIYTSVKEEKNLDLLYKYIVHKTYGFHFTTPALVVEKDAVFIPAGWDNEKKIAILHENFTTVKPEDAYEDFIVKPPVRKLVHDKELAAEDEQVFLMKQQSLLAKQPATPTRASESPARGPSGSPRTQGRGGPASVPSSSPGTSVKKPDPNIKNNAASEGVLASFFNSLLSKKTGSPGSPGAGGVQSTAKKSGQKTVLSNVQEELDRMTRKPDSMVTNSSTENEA
inactive: [1] -0.19 | filanesib 0.384 | zotarolimus 0.005 | idasanutlin 0.092 | alisertib -0.053 | [2] 0.101 | gefitinib -0.099 | [3] -0.119 | lapatinib 0.116 | pictilisib -0.223 | [4] 0.025 | crizotinib 0.079 | [5] -0.283 | [6] 0.393 | duvelisib -0.049 | gandotinib 0.235 | tozasertib 0.018 | [7] 0.054 | doramapimod -0.121 | ispinesib -0.026

CYBA (UniProt P13498)
Chain of UniProt P13498 (P13498 whole entry, looked up): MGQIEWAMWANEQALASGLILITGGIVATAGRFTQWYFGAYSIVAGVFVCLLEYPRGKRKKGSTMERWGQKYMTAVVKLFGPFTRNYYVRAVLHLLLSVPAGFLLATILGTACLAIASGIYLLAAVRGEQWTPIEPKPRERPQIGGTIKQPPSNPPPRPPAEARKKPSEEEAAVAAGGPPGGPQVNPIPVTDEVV
inactive: [1] -0.06 | filanesib -0.189 | zotarolimus -0.067 | idasanutlin 0.017 | alisertib -0.044 | [2] -0.171 | gefitinib -0.007 | [3] 0.067 | lapatinib -0.034 | pictilisib -0.047 | [4] 0.069 | crizotinib -0.108 | [5] 0.024 | [6] -0.045 | duvelisib 0.05 | gandotinib -0.231 | tozasertib -0.043 | [7] 0.04 | doramapimod 0.01
active: ispinesib -0.488

DHRS3 (UniProt O75911)
Chain of UniProt O75911 (O75911 whole entry, looked up): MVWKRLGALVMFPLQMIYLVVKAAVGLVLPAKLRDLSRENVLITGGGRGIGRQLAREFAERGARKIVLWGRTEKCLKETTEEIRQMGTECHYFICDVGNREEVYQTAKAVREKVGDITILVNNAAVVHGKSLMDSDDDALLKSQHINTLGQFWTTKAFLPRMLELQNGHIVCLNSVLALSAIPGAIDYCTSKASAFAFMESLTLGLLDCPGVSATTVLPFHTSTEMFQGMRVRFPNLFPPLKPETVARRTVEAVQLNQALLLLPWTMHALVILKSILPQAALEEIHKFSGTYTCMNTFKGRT
inactive: [1] 0.13 | filanesib -0.009 | zotarolimus -0.056 | idasanutlin -0.107 | alisertib 0.008 | [2] 0.031 | gefitinib 0.067 | [3] 0.021 | lapatinib 0.065 | pictilisib 0.019 | [4] 0.083 | crizotinib 0.093 | [5] 0.115 | [6] 0.069 | duvelisib 0.027 | gandotinib -0.027 | tozasertib -0.089 | [7] -0.049 | doramapimod -0.037 | ispinesib 0.015

ERCC2 (UniProt P18074)
Chain of UniProt P18074 (P18074 whole entry, looked up): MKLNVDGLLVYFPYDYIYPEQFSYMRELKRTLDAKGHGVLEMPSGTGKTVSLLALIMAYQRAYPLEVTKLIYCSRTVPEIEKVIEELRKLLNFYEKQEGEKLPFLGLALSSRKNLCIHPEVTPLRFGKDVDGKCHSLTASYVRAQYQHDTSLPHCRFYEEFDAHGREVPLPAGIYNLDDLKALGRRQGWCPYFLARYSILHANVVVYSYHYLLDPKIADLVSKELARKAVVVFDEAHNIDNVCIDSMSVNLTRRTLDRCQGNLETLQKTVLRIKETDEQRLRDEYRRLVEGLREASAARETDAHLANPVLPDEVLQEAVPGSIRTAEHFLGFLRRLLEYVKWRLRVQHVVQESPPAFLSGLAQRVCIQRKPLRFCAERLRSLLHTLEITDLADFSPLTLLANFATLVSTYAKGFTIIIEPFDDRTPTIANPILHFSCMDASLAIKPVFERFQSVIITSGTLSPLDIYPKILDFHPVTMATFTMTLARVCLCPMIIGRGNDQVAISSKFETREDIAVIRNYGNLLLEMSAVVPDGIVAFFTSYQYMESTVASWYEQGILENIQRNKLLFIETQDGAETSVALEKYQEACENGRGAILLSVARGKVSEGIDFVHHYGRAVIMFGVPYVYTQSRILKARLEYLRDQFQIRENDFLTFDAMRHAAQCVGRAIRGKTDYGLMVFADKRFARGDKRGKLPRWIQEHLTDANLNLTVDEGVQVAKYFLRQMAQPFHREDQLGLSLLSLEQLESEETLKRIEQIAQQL
inactive: [1] -0.024 | filanesib 0.018 | zotarolimus 0.068 | idasanutlin 0.063 | alisertib 0.001 | [2] -0.061 | gefitinib -0.03 | [3] -0.021 | lapatinib 0.049 | pictilisib 0.042 | [4] 0.011 | crizotinib 0.059 | [5] -0.046 | [6] -0.013 | duvelisib -0.035 | gandotinib -0.035 | tozasertib -0.014 | [7] 0.08 | doramapimod 0.031 | ispinesib -0.045

FADS1, A0A0A0MR51
active: [1] -0.31 | gandotinib 0.434 | ispinesib -0.252
inactive: filanesib -0.112 | zotarolimus -0.004 | idasanutlin 0.055 | alisertib -0.007 | [2] -0.111 | gefitinib 0.049 | [3] 0.009 | lapatinib 0.044 | pictilisib -0.092 | [4] 0.096 | crizotinib -0.049 | [5] -0.019 | [6] -0.026 | duvelisib 0.016 | tozasertib -0.011 | [7] -0.007 | doramapimod 0

DBR1 (UniProt Q9UK59)
Chain of UniProt Q9UK59 (Q9UK59 whole entry, looked up): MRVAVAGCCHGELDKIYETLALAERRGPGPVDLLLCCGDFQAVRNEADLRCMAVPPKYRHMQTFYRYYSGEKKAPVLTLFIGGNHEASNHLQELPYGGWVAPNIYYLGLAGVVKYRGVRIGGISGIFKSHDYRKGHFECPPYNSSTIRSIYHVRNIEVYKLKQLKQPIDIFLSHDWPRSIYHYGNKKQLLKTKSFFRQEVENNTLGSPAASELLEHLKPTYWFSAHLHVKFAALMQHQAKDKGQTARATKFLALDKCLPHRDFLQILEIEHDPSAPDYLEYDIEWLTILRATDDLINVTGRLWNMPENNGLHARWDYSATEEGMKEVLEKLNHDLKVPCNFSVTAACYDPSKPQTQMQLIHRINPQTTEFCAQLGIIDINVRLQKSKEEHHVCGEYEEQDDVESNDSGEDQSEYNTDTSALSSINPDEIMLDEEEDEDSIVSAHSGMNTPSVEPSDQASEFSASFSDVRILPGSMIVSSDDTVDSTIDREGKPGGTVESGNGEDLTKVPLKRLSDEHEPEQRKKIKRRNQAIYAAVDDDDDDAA
inactive: [1] 0.051 | filanesib 0.036 | zotarolimus -0.003 | idasanutlin 0.015 | alisertib -0.018 | [2] 0.017 | gefitinib -0.049 | [3] 0.054 | lapatinib -0.021 | pictilisib -0.064 | [4] -0.034 | crizotinib -0.022 | [5] 0.061 | [6] -0.014 | duvelisib -0.072 | gandotinib 0.003 | tozasertib -0.051 | [7] 0.01 | doramapimod 0.02 | ispinesib 0.058

CTSZ (UniProt Q9UBR2)
active: ispinesib -0.481
inactive: [1] 0.073 | filanesib -0.05 | zotarolimus 0.011 | idasanutlin -0.019 | alisertib -0.079 | [2] -0.172 | gefitinib 0.035 | [3] 0.07 | lapatinib 0.015 | pictilisib 0.176 | [4] -0.001 | crizotinib -0.007 | [5] 0.021 | [6] -0.033 | duvelisib -0.037 | gandotinib 0.03 | tozasertib -0.015 | [7] -0.037 | doramapimod 0.05

— the supplement of paper PMC10849652
